The panel holds about 83,000 compounds, 20% with a hit somewhere; the sample as a whole holds those more often.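 Percent growth is the endpoint: 0 to 100 indicates growth inhibition (40 means 60% inhibition), 0 means no net growth, and negative values indicate cell death.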 Values without a mark were called inactive. The source made the active and inactive calls. Rule for the calls: active = growth percent below 10; inactive = the rest.

Among the test systems are HCT-15 colon; HT29 colon; SNB-75 CNS; SNB-19 CNS; U251 CNS; PC-3 prostate; SK-MEL-5 melanoma; UACC-62 melanoma; LOX IMVI melanoma; SK-MEL-28 melanoma; SK-MEL-2 melanoma; EKVX NSCLC; SN12C renal; TK-10 renal; ACHN renal; CAKI-1 renal; A498 renal; CCRF-CEM leukemia; MOLT-4 leukemia; UO-31 renal.
What all share (test): NCI-60 one-dose screen, 48 h (100 = growth as untreated, 0 = no growth, -100 = all killed)
What all share (conditions): 10 µM unless noted

For the molecule `CC(=O)Oc1ccc(/C=N/NC(N)=S)nc1`, the growth in the assay on HCT-15 colon was 92%; in the assay with HT29 colon, 94.6%; in the assay on SNB-75 CNS, 8.77% (active); with SNB-19 CNS, 102%; with U251 CNS, 51.7%; in the assay on PC-3 prostate, 81%. The growth in the assay with SK-MEL-5 melanoma was 14.6%; in the assay with UACC-62 melanoma, 59.3%; in the assay on LOX IMVI melanoma, 47.7%; in the assay on SK-MEL-28 melanoma, 65.7%; in the assay on SK-MEL-2 melanoma, 79.2%; in the assay with EKVX NSCLC, 105%. Further, the growth in the assay on SN12C renal was 73.6%; in the assay with TK-10 renal, 108%; in the assay on ACHN renal, 13.2%; with CAKI-1 renal, 49.8%; in the assay with A498 renal, 88.6%; with CCRF-CEM leukemia, 39.3%. The growth in the assay on MOLT-4 leukemia is 56%.
With `COc1cc(OC)cc(C(=O)C[n+]2cccc3cc[nH]c32)c1`, the growth is 108% in the assay on HCT-15 colon; 97.1% in the assay on HT29 colon; 86.9% in the assay on SNB-75 CNS; 93.1% in the assay on SNB-19 CNS; 102% in the assay on U251 CNS; 96.5% with PC-3 prostate. For the same molecule, the growth in the assay with SK-MEL-5 melanoma was 97.3%; in the assay with UACC-62 melanoma it was 89.8%; in the assay on LOX IMVI melanoma it was 93.8%; with SK-MEL-28 melanoma, 100%; with SK-MEL-2 melanoma, 103%; in the assay with EKVX NSCLC it was 98%. Besides, the growth in the assay with SN12C renal is 87.3%; in the assay with UO-31 renal it was 71.2%; with CAKI-1 renal, 89%; in the assay with A498 renal, 92.1%; in the assay on CCRF-CEM leukemia, 99.2%; in the assay on MOLT-4 leukemia it was 105%.
Take `COc1ccc(/C=N/NC(=O)c2cnn3c2NC(c2ccccc2)C3)cc1OC` (stereo not drawn): the growth in the assay with HCT-15 colon is 41.8%; in the assay on HT29 colon, 14%; in the assay on SNB-75 CNS, 51.6%; in the assay on SNB-19 CNS, 62.6%; in the assay on U251 CNS it was 54.4%; with PC-3 prostate it was 56.9%. For the same molecule, the growth with SK-MEL-5 melanoma is 66.7%; with UACC-62 melanoma, 47.7%; in the assay with LOX IMVI melanoma, 56.5%; in the assay with SK-MEL-28 melanoma it was 78%; in the assay on SK-MEL-2 melanoma, 41.9%; with EKVX NSCLC it was 87.2%. Further, the growth with SN12C renal is 81.8%; in the assay with UO-31 renal, 78.9%; in the assay with CCRF-CEM leukemia it was 66.7%; with MOLT-4 leukemia, 50.3%.
Consider `COc1ccc(NC(N)=NCCCOc2ccc(F)cc2)cc1`, for which the growth was 92.2% in the assay on HCT-15 colon; 36.6% in the assay on HT29 colon; 81.9% with SNB-75 CNS; 81.5% with SNB-19 CNS; 85.7% with U251 CNS; 66.8% in the assay with PC-3 prostate. The growth in the assay on SK-MEL-5 melanoma is 28%; in the assay on UACC-62 melanoma it was 87.8%; in the assay with LOX IMVI melanoma, 89.8%; with SK-MEL-28 melanoma, 88.5%; in the assay with SK-MEL-2 melanoma, 93.7%; in the assay on EKVX NSCLC, 69%. Also, the growth in the assay on SN12C renal was 80.5%; in the assay with TK-10 renal it was 87.3%; in the assay with ACHN renal, 89.3%; with CAKI-1 renal it was 94%; with CCRF-CEM leukemia, 82.9%; in the assay on MOLT-4 leukemia, 61%.
With `O=[N+]([O-])CC(c1ccccc1)c1c[nH]c2ccccc12` (stereo not drawn), the growth in the assay with HCT-15 colon was 26.5%; in the assay with HT29 colon, 12.5%; in the assay with SNB-75 CNS, 27.2%; in the assay on SNB-19 CNS, 58%; in the assay with U251 CNS it was 35.7%; in the assay with PC-3 prostate, 86.1%. Further, the growth was 50.9% in the assay on SK-MEL-5 melanoma; 35% in the assay on UACC-62 melanoma; 45.5% in the assay on LOX IMVI melanoma; 59.9% in the assay on SK-MEL-28 melanoma; 22.8% with SK-MEL-2 melanoma; 67% in the assay with EKVX NSCLC. Moreover, the growth was 52.8% in the assay with SN12C renal; 69.7% with TK-10 renal; 71.1% in the assay with ACHN renal; 42% with CAKI-1 renal; 46.9% with CCRF-CEM leukemia; 27.4% in the assay with MOLT-4 leukemia.
On to `Cc1ccc(NS(=O)(=O)c2ccc(-c3cnc(C4CC4)o3)cc2)cc1C(F)(F)F`, for which the growth in the assay with HCT-15 colon is 35.2%; in the assay with HT29 colon, 28.5%; in the assay with SNB-75 CNS, 46.6%; in the assay with SNB-19 CNS, 61%; with U251 CNS, 68.5%; in the assay with PC-3 prostate, 68.1%. In addition, the growth with SK-MEL-5 melanoma is 49%; in the assay on UACC-62 melanoma it was 47.3%; with LOX IMVI melanoma, 55.9%; in the assay on SK-MEL-28 melanoma, 64.1%; in the assay with EKVX NSCLC it was 75.3%; in the assay with SN12C renal it was 88.6%. In addition, the growth with TK-10 renal is 93.7%; with ACHN renal, 76.4%; in the assay with CAKI-1 renal, 42.7%; with A498 renal it was 47%; with CCRF-CEM leukemia, 56.8%.
Take `COC(=O)N[C@H]1CCc2c(Cl)c(OC)c(OC)c(OC)c2-c2ccc(SC)c(=O)cc21`: the growth in the assay on HCT-15 colon is 9.73% (active); in the assay with HT29 colon, 13%; in the assay on SNB-75 CNS it was 28%; in the assay on SNB-19 CNS, 26.3%; in the assay with U251 CNS, 21.5%; in the assay on PC-3 prostate, 21.1%. The growth in the assay on SK-MEL-5 melanoma was -37.4% (active); in the assay with UACC-62 melanoma, 36.9%; in the assay with LOX IMVI melanoma, 13.3%; in the assay with SK-MEL-28 melanoma, 60.8%; with EKVX NSCLC it was 47.8%; in the assay with SN12C renal, 21.1%. In addition, the growth with UO-31 renal was 22.7%; in the assay on TK-10 renal it was 45.9%; in the assay on ACHN renal, 30.9%; in the assay on CCRF-CEM leukemia, 1.53% (active); in the assay with MOLT-4 leukemia, 3.99% (active).
With `N#C/C(=C\c1cccc(C#N)c1)c1ccccc1`, the growth with HCT-15 colon was 111%; in the assay with HT29 colon, 96.6%; with SNB-75 CNS, 88.9%; with SNB-19 CNS, 109%; in the assay with U251 CNS, 89.2%; with PC-3 prostate it was 99.7%. Also, the growth is 101% in the assay on SK-MEL-5 melanoma; 98.9% in the assay on LOX IMVI melanoma; 115% with SK-MEL-28 melanoma; 112% with SK-MEL-2 melanoma; 90.7% with EKVX NSCLC; 98.9% in the assay with SN12C renal. The growth with UO-31 renal is 93.3%; with TK-10 renal, 91%; with ACHN renal, 106%; with CAKI-1 renal, 96%; in the assay with A498 renal, 112%.
With `CCc1ccc(CNc2ccc(N3CCOCC3)c(C(=O)O)c2)cc1`, the growth is 104% with HCT-15 colon; 96.4% in the assay with HT29 colon; 99.2% in the assay on SNB-75 CNS; 107% in the assay with SNB-19 CNS; 103% in the assay on U251 CNS; 106% with PC-3 prostate. Besides, the growth in the assay with SK-MEL-5 melanoma was 102%; with UACC-62 melanoma it was 102%; in the assay on LOX IMVI melanoma it was 96.8%; in the assay with SK-MEL-28 melanoma it was 107%; with EKVX NSCLC, 98.3%; in the assay on SN12C renal, 108%. In addition, the growth in the assay on UO-31 renal was 89.5%; in the assay with TK-10 renal it was 94%; with ACHN renal it was 103%; in the assay with CAKI-1 renal, 97.2%; in the assay on CCRF-CEM leukemia it was 102%; in the assay with MOLT-4 leukemia it was 99.2%.

(Values after PubChem BioAssay (NCI).)
